SMN2 splice enh – qHTS Assay for Enhancers of SMN2 Splice Variant Expression; AID 1458, 2008; HEK293 SMN2-luciferase splicing reporter, luminescence, 30-36 h; Potency, µM (highest dose often 46.1 µM), inactives show top-dose activity change, positive = activation, actives largely listed as activators; actives 2.8% (n = 210,000); further: % of control where 0% means no effect; nearly all actives have a fitted effect of over 55% in size
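HEK293 cells carry an SMN2 minigene-luciferase reporter in which exon 7 inclusion puts luciferase in frame. Cells were seeded at 2000 cells/well, attached for 10-12 hours, then exposed to compounds for 30-36 hours at 37C before ONE-Glo luminescence.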
ELG1 genotox – qHTS screen for small molecules that induce genotoxicity in human embryonic kidney (HEK293T) cells expressing luciferase-tagged ELG1; Potency, µM (highest dose often 46 µM), inactives show at the highest dose activity change, positive = activation, most hits filed as activators; actives 1.3% (n = 330,000); HEK293T ELG1-luciferase reporter, luminescence, 16 h; further: % of control where 0% means no effect; nearly all actives have a fitted effect of over 60% in size
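Genotoxicity was scored as increased ELG1-luciferase reporter signal, measured by ONE-Glo luminescence (30 min, room temperature). Compound or vehicle exposure of the HEK293T reporter cells lasted 16 hr at 37°C.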
KinaseGlo FLuc – Counterscreen for Luciferase (Kinase-Glo TM) Inhibition; Potency, µM (highest dose often 38.3 µM), without a hit: at the highest dose activity change, negative = inhibition, most hits filed as inhibitors; Kinase-Glo luciferase, ATP luminescence, 8 min; AID 1379, 2008; Luciferin 4-monooxygenase (Photuris pensylvanica), Q27757; actives 0.28% (n = 200,000); further: on the % scale 0 is the no-effect control and ±100 the full control effect; nearly all actives have a fitted effect of over 60% in size
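Recombinant Kinase-Glo luciferase, 10 uM ATP (linear range), luciferin; imidazole pH 7.2 / KCl / MgCl2 / Tween / BSA buffer; 8 min RT; luminescence.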
Rab9 promoter act – qHTS Assay for Rab9 Promoter Activators. Huh7 Rab9 promoter-luciferase reporter, luminescence, 24 h. Potency, µM (highest dose often 9.22 µM), for inactives: at the highest dose activation, negative = inhibition, actives largely listed as activators. actives 2.8% (n = 320,000). AID 485297, 2010; further: % of control where 0% means no effect; nearly all actives have a fitted effect of over 60% in size
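Steps: seed 1500 Huh7 Rab9-luc cells per well, rest 2 h at 37 °C; add compound in DMSO; incubate 24 h; add luciferase reagent, 10 min ambient; read luminescence.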
FLuc counter – qHTS profiling assay for firefly luciferase inhibitor/activator using purifed enzyme and Km concentrations of substrates (counterscreen for miR-21 project) | purified FLuc, Km substrates, luminescence inhibition | Potency, µM (doses to about 57.5 µM), inactives show at the highest dose activity change, negative = inhibition, actives largely listed as inhibitors | actives 6.9% (n = 360,000) | AID 588342, 2011 | Luciferin 4-monooxygenase (Photinus pyralis), P08659;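 further: plate controls were vehicle for no effect and reference inhibitor for full effect; nearly all actives have a fitted effect of over 55% in size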
Target sequence (P08659 whole entry, looked up): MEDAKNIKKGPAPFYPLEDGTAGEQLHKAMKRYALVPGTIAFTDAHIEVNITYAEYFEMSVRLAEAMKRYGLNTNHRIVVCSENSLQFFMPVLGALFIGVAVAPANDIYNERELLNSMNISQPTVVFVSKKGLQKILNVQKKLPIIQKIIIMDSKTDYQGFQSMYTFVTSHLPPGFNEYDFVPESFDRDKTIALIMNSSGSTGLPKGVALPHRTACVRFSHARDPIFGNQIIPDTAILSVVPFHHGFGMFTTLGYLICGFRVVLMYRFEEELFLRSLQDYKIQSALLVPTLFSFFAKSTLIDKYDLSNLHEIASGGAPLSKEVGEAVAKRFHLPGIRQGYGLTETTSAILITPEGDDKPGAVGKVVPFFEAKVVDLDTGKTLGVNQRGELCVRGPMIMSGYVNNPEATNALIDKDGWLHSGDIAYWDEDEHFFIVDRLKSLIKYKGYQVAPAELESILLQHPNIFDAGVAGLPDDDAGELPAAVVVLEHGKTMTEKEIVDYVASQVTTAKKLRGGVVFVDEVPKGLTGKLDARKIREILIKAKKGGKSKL
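Biochemical qHTS of compounds, final roughly 60 µM downward over six points, against 10 nM purified firefly luciferase using Km concentrations of substrates (10 uM D-luciferin, 10 uM ATP) in Tris acetate pH 7.5 buffer; luminescence output.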
NPC1 prom act – qHTS Assay for NPC1 Promoter Activators; Potency, µM (titrated, usually from 9.22 µM), for inactives: at the highest dose activation, hits mostly activators; actives 2.4% (n = 320,000); AID 485313, 2010; Huh7 NPC1 promoter luciferase reporter, 24 h; further: % of control where 0% means no effect; nearly all actives have a fitted effect of over 60% in size
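Stable NPC1-promoter luciferase Huh7 line; cpd (DMSO) 24 h, 37 °C, 5% CO2; Amplite luciferase reagent 10 min RT; luminescence readout. qHTS format.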
Starred values were filed as active, the others as inactive; ? = inconclusive; . = no result shown. Sampled rows, rich in hits. Any-hit rate of the full collection: about 7.4%. The call rests on the fitted dose curve; in most records, active means well fitted curve in the direction sought with a large enough effect; inconclusive means small, poorly fitted or top-dose-only effect, or another doubt; inactive means no such curve, though single readings can be large; an effect the other way counts as inactive or inconclusive. Potency means the concentration at half of the fitted maximal effect.

SMILES | SMN2 splice enh | ELG1 genotox | KinaseGlo FLuc | Rab9 promoter act | FLuc counter | NPC1 prom act
CCCCn1c(=S)[nH]c2cc(S(=O)(=O)N3CCOCC3)ccc21 | . | 0% | . | . | . | .
O=C(NN=C1C2CC3CC(C2)CC1C3)c1cc(Cl)ccc1O | -2% | 0% | -6% | 1% | ? | -4%
COc1ccc(C(=O)c2ccc(Cl)cc2)cc1 | -9% | 21µM* | -1% | 27% | ? | 15%
CC(C)Cn1c(SC(C)C(=O)Nc2ccc(N3CCOCC3)cc2)nc2ccccc21 (stereo not given) | -6% | 2% | 1% | -2% | ? | -3%
COC(=O)c1sccc1NC(=O)/C=C\c1ccc(Cl)cc1Cl | 28% | 8% | ? | 4µM* | ? | ?
COc1ccc(-c2nsc(NC(=O)c3oc4ccc(Cl)cc4c3C)n2)cc1 | 4% | . | . | . | -16% | .
CSc1ncccc1C(=O)Nc1nnc(C2CC2)s1 | 6% | 4% | -1% | -1% | -17% | 1%
COc1cc(CNc2ccc(N3CCN(C(C)=O)CC3)cc2)ccc1OCc1ccccc1 | . | ? | -2% | -8% | ? | -2%
O=C(NC1=NCCS1)c1cccc(N2C(=O)c3ccccc3C2=O)c1 | -12% | 0% | 1% | 0% | -12% | -4%
O=C1/C(=C/c2cccnc2)SC(=S)N1CC1CCCO1 (stereo not given) | -3% | -4% | 1% | -5% | ? | -5%
COc1ccc(C(=O)Nc2ccc(NC(=O)c3cc(OC)c(OC)c(OC)c3)cn2)cc1 | . | 0% | . | 3% | 1% | -5%
CCOC(=O)N1CCc2c(sc(NCc3ccc(N(CC)CC)cc3)c2C(=O)Nc2cc(OC)ccc2OC)C1 | . | . | . | . | -18% | .
N/C(=N\OC(=O)/C=C/c1ccccc1Cl)c1cccnc1 | . | 21µM* | . | ? | 7.6µM* | ?
CC(=O)c1sc(-c2ccc(Cl)cc2)nc1C | 27% | ? | -3% | ? | ? | 26%
CCOc1cc(/C=N/NC(=O)COc2ccc(C)cc2)ccc1OC(=O)c1cccs1 | 1% | 4% | -1% | 5% | 5% | 1%
CCN1CCN(C(=O)c2cc(-c3ccco3)nc3ccccc23)CC1 | . | 2% | . | -3% | ? | 1%
O=C(NCCc1cccs1)c1ccc(Cn2c(SCc3cccc(F)c3)nc3cccnc32)cc1 | 3% | . | . | . | -1% | .
Cc1ccc(C(=O)NCCc2cccs2)cc1 | 0.5µM* | ? | -15% | 0.1µM* | 0.85µM* | 0.32µM*
C=CCN(CC=C)CCOc1ccc(C)cc1[N+](=O)[O-] | 6% | 6% | 1% | 16% | 24µM* | 15%
COc1cc(/C=N/NC(=O)C(N)=O)ccc1OC(=O)c1cccs1 | 6% | 1% | -2% | -3% | -1% | -2%
CCN(CC)S(=O)(=O)c1ccc(C(=O)NC2=NCCS2)cc1 | . | 1% | . | 2% | 1% | -1%
COc1ccc(C(=O)CCNc2cccc(Cl)c2)cc1 | ? | ? | 0% | 3.5µM* | ? | ?
C=CCOc1cccc(/C=N/NC(=O)CN2CCCCC2)c1 | . | 0% | . | -4% | -1% | -1%
Cc1sc(=NC(=O)c2ccco2)n(C)c1-c1ccc(Cl)cc1 | 24% | 11% | 7% | 2.8µM* | 5.4µM* | 2.5µM*
Cc1ccc(CNC(=O)CCCn2c(=O)c3ccccc3n(Cc3ccccc3C)c2=O)cc1 | -6% | . | . | . | 2% | .
SMILES | SMN2 splice enh | ELG1 genotox | KinaseGlo FLuc | Rab9 promoter act | FLuc counter | NPC1 prom act
COc1ccc(/C=N/OC(=O)Nc2ccccc2)cc1[N+](=O)[O-] | 20% | 12% | 6% | 23% | 15µM* | 6%
c1ccc(-c2ncc3c(ccc4ccccc43)n2)cc1 | 0.5µM* | 0.65µM* | -25% | 0.79µM* | 0.085µM* | 4µM*
Cc1ccc(S(=O)(=O)Oc2ccc(/C=N/NC(=O)c3nn(C)cc3Cl)cc2)cc1 | -6% | 5% | -1% | 0% | -13% | 4%
CCC(C(=O)Nc1ccc(S(=O)(=O)Nc2ncccn2)cc1)c1ccccc1 (stereo not given) | . | 1% | . | -1% | -1% | 0%
COc1cccc(C(=O)O/N=C2\CCS(=O)(=O)c3sccc32)c1 | 2% | 1% | -4% | 6% | 1.5µM* | -7%
NC(=S)N/N=C/c1ccccc1 | 22% | 1% | 2% | -10% | 0% | 1%
Cc1cccc(NC(=O)c2c(C)nc3ccccn23)c1 | ? | 4% | -4% | ? | ? | 22%
O=C(CNC(=O)c1cccs1)c1ccc([N+](=O)[O-])cc1 | ? | ? | -2% | 2.8µM* | 24µM* | ?
CN(C)c1ccc(NC(=S)c2ccccn2)cc1 | 0.5µM* | ? | 13µM* | 0.32µM* | 0.085µM* | ?
CCN(CC)CCNC(=O)C(=O)NCC(c1ccc2c(c1)OCO2)N1CCOCC1 (stereo not given) | . | . | . | . | -2% | .
Nc1nc(-c2ccccc2)c(N=Nc2cccc3ccccc23)s1 | -28% | 0% | -16% | -3% | 27µM* | 1%
COc1ccc2oc(C(=O)Nc3nnc(C)s3)c(C)c2c1 | . | 3.3µM* | . | 0.71µM* | 0.6µM* | ?
N/C(=N\OC(=O)COc1ccccc1)c1cccnc1 | -11% | 0% | 1% | 2% | -1% | -5%
O=C1OCCC1Sc1nnc(-c2ccc(Cl)cc2Cl)o1 (stereo not given) | . | -5% | . | -4% | 1.3µM* | 0%
Cc1ccc(N2C(S)=C(C#N)C(=O)NC23CCCCC3)cc1 | 19% | 1% | 0% | -5% | 17µM* | -2%
Cc1ccc(Cc2cnc(NC(=O)c3cccs3)s2)cc1 | 14µM* | -1% | -4% | ? | 2.7µM* | 2.8µM*
Fc1cccc(Cl)c1Cc1noc(/C=C/c2ccccc2)n1 | . | 15% | . | ? | 13µM* | ?
COc1cccc(NC(=O)CN(C)C(=O)c2cc(-c3ccc(C)o3)nc3ccccc23)c1 | . | -5% | . | 0% | 11µM* | 5%
O=C(CSc1nc2ccccc2[nH]1)NCc1ccccc1 | . | 9% | . | 28% | -5% | 26%
COCc1nc(-c2ccc(-c3ccccc3)nc2OC)no1 | 22µM* | 4% | -2% | 4µM* | ? | ?
Cc1nn(Cc2c(F)c(F)c(F)c(F)c2F)c(C)c1NC(=O)c1cccc(COc2ccccc2Cl)c1 | 10µM* | ? | -2% | 0.35µM* | 6µM* | 0.5µM*
Cc1ccc(-c2cn(-c3ccccc3F)c(=S)[nH]2)cc1 | . | 15% | . | 3.2µM* | ? | ?

Compound activity as filed in PubChem.
